Bioassay records: PubChem, several laboratories
tim23-1 inh: tim23-1 yeast growth inhibition; S. cerevisiae tim23-1 growth, BacTiter-Glo luminescence, 24 h; inhibition, % at 20 µM; actives 1.3% (n = 330,000); AID 463212;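 active means growth inhibition of the mutant yeast at or above 50%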;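 further: temperature-sensitive mutant grown at 25 °C; plate controls were DMSO-treated mutant yeast for no effect and medium wells lacking yeast for full effect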
NLRP3 yeast inh: inhibitors of NALP3 inflammasome in yeast | Yeast reconstituted NLRP3/ASC/caspase-1, beta-gal luminescence, 24 h | inhibition, % at 10 µM | AID 2825 | actives 0.39% (n = 330,000);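 active means inhibition of 50% or more; inactive means inhibition below 50%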;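 further: plate controls were induced DMSO wells for no effect and uninduced yeast grown without galactose for full effect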
tim10-1 inh: inhibits growth of tim10-1 mutant yeast. S. cerevisiae tim10-1 ts strain growth, BacTiter-Glo, 24 h. inhibition, % at 20 µM. actives 2.2% (n = 330,000). AID 463190;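 active means inhibition of at least 40%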;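 further: mutant grown at 25 °C; 0% = DMSO wells with yeast and 100% = wells holding no yeast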
PfHsp90 set2: reduces growth (ATP signal) of yeast expressing P. falciparum Hsp90 | inhibition, % at 9.4 µM | actives 0.32% (n = 310,000) | S. cerevisiae expressing PfHsp90, BacTiter-Glo ATP, 48 h; yeast lacking PDR1 and PDR3 efflux regulators;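 active means every replicate shows inhibition above about 80%, whatever the replicate mean, limit read from the data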;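 further: 0% = DMSO neutral controls and 100% = 20 µM radicicol positive controls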
TIM10 inh: growth inhibitors of TIM10 yeast strain | inhibition, % at 10 µM | S. cerevisiae TIM10 strain growth, BacTiter-Glo luminescence, 24 h | actives 1.4% (n = 330,000);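 active means inhibition of 40% or more at the single tested concentration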;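 further: wild-type TIM10 isogenic control strain grown at permissive 25 °C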
tim10 confirm: confirmation of TIM10 yeast growth inhibitors | AID 463215 | inhibition, % at 10 µM | actives 63% (n = 4,600) | shares compounds with TIM10 inh | S. cerevisiae tim10 strain growth, BacTiter-Glo luminescence, 24 h;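 active means inhibition of yeast growth at or above a set limit in either of two replicates at 10 µM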;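 further: this counterscreen used the strain with wild-type TIM10; 0% = yeast with DMSO and 100% = medium wells lacking yeast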
tim23-1 confirm: confirmation of tim23-1 mutant yeast growth inhibitors; shares compounds with tim23-1 inh; S. cerevisiae tim23-1 growth, BacTiter-Glo luminescence, 24 h; inhibition, % at 20 µM; actives 83% (n = 4,400);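 active means inhibition above about 39% in either of two replicate wells at 20 µM, limit read from the data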;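 further: temperature-sensitive tim23-1 mutant grown at 25 °C; 0% = DMSO wells with yeast and 100% = medium wells without yeast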
Starred values were filed as active, the others as inactive; u = inconclusive; x = not tested or not shown; + = active, no number. An excerpt weighted towards active compounds, which were near 3.7% of everything screened.

SMILES	tim23-1 inh	NLRP3 yeast inh	tim10-1 inh	PfHsp90 set2	TIM10 inh	tim10 confirm	tim23-1 confirm
CCOC(=O)c1c(C)[nH]c(C(=O)COC(=O)COc2ccccc2C=O)c1C	54*	-5	23	-20	53*	51*	62*
CC(C)n1c2ccccc2c2nc3ccccc3nc21	51*	-31	37	-19	20	x	52*
COc1ccc(CCNC(=O)c2ccccc2NS(=O)(=O)c2c(F)cccc2F)cc1	8	-4	4	0	17	x	x
CCSc1ccc(/C(N)=N/OC(=O)c2cccs2)cn1	61*	16	35	6	63*	63*	74*
Cc1cc(-c2ccccc2)nc(N/N=C/c2ccc(O)cc2O)n1	64*	30	35	-5	57*	61*	70*
C/C(CC(=O)Nc1cc(C)ccn1)=N\NC(=O)c1cccc(C)c1	-1	13	4	7	-15	x	x
Cc1cc(C)n(CCC(=O)N2CCCC(Nc3ccc(F)cc3)C2)n1 (stereo not drawn)	15	10	8	10	1	x	x
CN1C(=S)N(c2cccnc2)C(=O)/C1=C\c1ccc(C(C)(C)C)cc1	55*	28	33	u	55*	56*	46*
CC(CNC(=O)c1ccc(OC2CCN(Cc3ccccn3)CC2)cc1)c1ccccc1 (stereo not drawn)	14	13	17	11	12	x	x
Cc1cc(-c2nnc3n2N=C(c2ccc(-c4ccccc4)cc2)CS3)n[nH]1	46	15	32	-27	24	x	x
COc1ccc2c(c1)[C@@H]1[C@H](CO2)[C@H](c2ccccc2)[C@]2(C)C(=O)Nc3ccc(C)cc3C(=O)N12	58*	5	35	16	42*	35*	57*
CCC1CCC(N2CCN(c3ccc([N+](=O)[O-])cc3)CC2)CC1 (stereo not drawn)	-76	33	-37	12	-101	x	x
O=C(Nc1nc2ccccc2s1)C1c2ccccc2Oc2ccccc21	51*	20	36	-41	45*	46*	58*
Oc1ccc(/C=N/Nc2ncc(Br)cn2)c(O)c1	70*	20	32	-20	67*	-26	67*
COC(=O)c1ccc(COc2ccccc2/C=C(\C#N)C(=O)NC(C)C)cc1	21	10	39	15	26	x	x
O=[N+]([O-])/C=C/c1c(OCc2ccccc2)ccc2ccccc12	61*	9	34	1	73*	6	47*
O=C1NC(=Nc2ccccc2)S/C1=C/c1cccs1	62*	44	26	-21	49*	32*	72*
CC(C)Cn1c(/C=C/c2ccccc2)nc2ccccc21	56*	41	39	-10	39	x	46*
Cc1cc(C)c2sc(N(CCCN(C)C)C(=O)c3ccc(S(=O)(=O)N4CCc5ccccc5C4)cc3)nc2c1	1	14	3	-17	3	x	x
CC(C)Cn1c(=S)[nH]c2ccccc2c1=O	14	11	-45	10	-28	x	x
Clc1nc(-c2ccccn2)nc2scc(-c3ccccc3)c12	52*	31	18	-20	50*	-7	58*
O=C(c1cccs1)N1CCN(c2nnc(-c3ccccc3)c3ccccc23)CC1	51*	0	27	x	43*	-2	26
Cc1ccc(-c2cn(-c3ccccc3F)c(=S)[nH]2)cc1	61*	18	29	-16	45*	47*	48*
O=c1[nH]c(-c2ccccc2)nn1-c1ccc(Br)cc1Br	15	8	13	6	11	x	x
COc1ccc2c(c1)[C@H]1[C@H](CO2)[C@H](c2ccccc2)[C@]2(C)C(=O)Nc3ccc(C)cc3C(=O)N12	51*	8	21	+	12	x	43*
Cc1ccn2cc(CNS(=O)(=O)c3ccc4ccccc4c3)nc2c1	24	7	26	1	13	x	x
C(=N\N1CCOCC1)/c1nc(-c2ccccc2)n2ccccc12	10	-8	13	-10	23	x	x
Oc1ccc(Br)cc1/C=N/NC(=S)NCCc1ccccc1	26	13	29	13	35	x	x
COCCN(C(=O)C1CC1)c1nnc(-c2ccc(C)cc2)s1	17	20	29	-25	9	x	x
COc1ccc(C(=O)c2sc(Nc3ccccc3F)nc2N)cc1	50*	6	23	-24	6	x	54*
